# Source: paper PMC11006913
# Tests used:
# Test in all cases: PBM; 200 nM protein, PBS
# Conditions in all cases: dsDNA, one strand shown
# HESX1 [1] = molecular target: HESX1 (Homo sapiens, UniProt Q9UBX0 95-180, R165K)
# ALX4 [2] = molecular target: ALX4 (Homo sapiens, UniProt Q9H161 200-286)
# ALX4 [3] = molecular target: ALX4 (Homo sapiens, UniProt Q9H161 200-286, Q225E)
# HESX1 [4] = molecular target: HESX1 (Homo sapiens, UniProt Q9UBX0 95-180)
# HESX1 [5] = molecular target: HESX1 (Homo sapiens, UniProt Q9UBX0 95-180, R109Q)
# HESX1 [6] = molecular target: HESX1 (Homo sapiens, UniProt Q9UBX0 95-180, P111T)
# HESX1 [7] = molecular target: HESX1 (Homo sapiens, UniProt Q9UBX0 95-180, F115L)
# PRRX1 [8] = molecular target: PRRX1 (Homo sapiens, UniProt P54821 80-166, F113S)
# MSX2 [9] = molecular target: MSX2 (Homo sapiens, UniProt P35548 130-214, R199I)
# ALX1 [10] = molecular target: ALX1 (Homo sapiens, UniProt Q15699 118-204, L144V)
# SHOX = SHOX (Homo sapiens, UniProt O15266 103-189, R173C)
# ALX1 [11] = molecular target: ALX1 (Homo sapiens, UniProt Q15699 118-204, L144R)
# PROP1 = PROP1 (Homo sapiens, UniProt O75360 56-141, R99H)
# ALX3 = ALX3 (Homo sapiens, UniProt O95076 139-225, L168Q)
# MSX2 [12] = molecular target: MSX2 (Homo sapiens, UniProt P35548 130-214, F161Y)
# ALX1 [13] = molecular target: ALX1 (Homo sapiens, UniProt Q15699 118-204)
# PRRX1 [14] = molecular target: PRRX1 (Homo sapiens, UniProt P54821 80-166)
# Sequence of PRRX1 (Homo sapiens, UniProt P54821 80-166) (P54821 80-166): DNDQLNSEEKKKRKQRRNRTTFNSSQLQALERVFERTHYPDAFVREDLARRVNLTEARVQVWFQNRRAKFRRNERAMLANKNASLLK
# Sequence of HESX1 (Homo sapiens, UniProt Q9UBX0 95-180, F115L) (Q9UBX0 95-180 F115L): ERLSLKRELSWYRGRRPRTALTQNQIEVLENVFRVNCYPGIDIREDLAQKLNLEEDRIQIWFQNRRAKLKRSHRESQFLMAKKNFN
# Sequence of HESX1 (Homo sapiens, UniProt Q9UBX0 95-180, P111T) (Q9UBX0 95-180 P111T): as the sequence (Q9UBX0 95-180 F115L) above, with P17T, L21F counted along it
# Sequence of HESX1 (Homo sapiens, UniProt Q9UBX0 95-180, R165K) (Q9UBX0 95-180 R165K): as the sequence (Q9UBX0 95-180 F115L) above, with L21F, R71K counted along it
# Sequence of HESX1 (Homo sapiens, UniProt Q9UBX0 95-180, R109Q) (Q9UBX0 95-180 R109Q): as the sequence (Q9UBX0 95-180 F115L) above, with R15Q, L21F counted along it
# Sequence of ALX4 (Homo sapiens, UniProt Q9H161 200-286, Q225E) (Q9H161 200-286 Q225E): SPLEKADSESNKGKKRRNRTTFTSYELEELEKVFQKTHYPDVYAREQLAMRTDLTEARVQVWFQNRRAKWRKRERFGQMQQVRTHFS
# Sequence of ALX4 (Homo sapiens, UniProt Q9H161 200-286) (Q9H161 200-286): as the sequence (Q9H161 200-286 Q225E) above, with E26Q counted along it
# Sequence of HESX1 (Homo sapiens, UniProt Q9UBX0 95-180) (Q9UBX0 95-180): as the sequence (Q9UBX0 95-180 F115L) above, with L21F counted along it
# Sequence of ALX1 (Homo sapiens, UniProt Q15699 118-204) (Q15699 118-204): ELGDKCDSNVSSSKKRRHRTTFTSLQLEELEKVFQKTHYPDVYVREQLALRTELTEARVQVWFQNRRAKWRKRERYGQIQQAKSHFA
# Sequence of ALX1 (Homo sapiens, UniProt Q15699 118-204, L144V) (Q15699 118-204 L144V): as the sequence (Q15699 118-204) above, with L27V counted along it
# Sequence of ALX1 (Homo sapiens, UniProt Q15699 118-204, L144R) (Q15699 118-204 L144R): as the sequence (Q15699 118-204) above, with L27R counted along it
# Sequence of PROP1 (O75360 56-141 R99H): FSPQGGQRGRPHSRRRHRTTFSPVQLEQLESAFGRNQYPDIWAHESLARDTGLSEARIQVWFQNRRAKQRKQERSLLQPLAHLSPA
# Sequence of PRRX1 (Homo sapiens, UniProt P54821 80-166, F113S) (P54821 80-166 F113S): as the sequence (P54821 80-166) above, with F34S counted along it
# Sequence of ALX3 (O95076 139-225 L168Q): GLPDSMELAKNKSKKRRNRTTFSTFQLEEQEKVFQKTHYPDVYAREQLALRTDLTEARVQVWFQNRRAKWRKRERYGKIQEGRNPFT
# Sequence of MSX2 (Homo sapiens, UniProt P35548 130-214, R199I) (P35548 130-214 R199I): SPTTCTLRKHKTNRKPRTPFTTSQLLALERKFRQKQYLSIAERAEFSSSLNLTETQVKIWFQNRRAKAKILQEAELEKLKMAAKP
# Sequence of MSX2 (Homo sapiens, UniProt P35548 130-214, F161Y) (P35548 130-214 F161Y): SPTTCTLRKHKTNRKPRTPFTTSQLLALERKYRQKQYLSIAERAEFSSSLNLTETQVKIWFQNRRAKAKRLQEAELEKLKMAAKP
# Sequence of SHOX (O15266 103-189 R173C): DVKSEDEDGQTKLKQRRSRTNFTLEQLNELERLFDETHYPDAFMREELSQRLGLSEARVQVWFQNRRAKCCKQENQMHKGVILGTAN
sequence,measurement,setting,value
AGGTACCT,binding signal,HESX1 [1],"6.5 upbm affinity estimate (log intensity, higher = more binding, comparable within an allelic series)"
same,binding signal,ALX4 [2],"8.17 upbm affinity estimate (log intensity, higher = more binding, comparable within an allelic series)"
same,binding signal,ALX4 [3],"8.34 upbm affinity estimate (log intensity, higher = more binding, comparable within an allelic series)"
same,binding signal,HESX1 [4],"6.5 upbm affinity estimate (log intensity, higher = more binding, comparable within an allelic series)"
same,binding signal,HESX1 [5],"6.6 upbm affinity estimate (log intensity, higher = more binding, comparable within an allelic series)"
same,binding signal,HESX1 [6],"6.54 upbm affinity estimate (log intensity, higher = more binding, comparable within an allelic series)"
same,binding signal,HESX1 [7],"6.63 upbm affinity estimate (log intensity, higher = more binding, comparable within an allelic series)"
AATGAGAG,binding signal,HESX1 [1],"7.5 upbm affinity estimate (log intensity, higher = more binding, comparable within an allelic series)"
same,binding signal,HESX1 [4],"7.55 upbm affinity estimate (log intensity, higher = more binding, comparable within an allelic series)"
AATTATCG,binding signal,HESX1 [1],"11.5 upbm affinity estimate (log intensity, higher = more binding, comparable within an allelic series)"
same,binding signal,ALX4 [2],"13.7 upbm affinity estimate (log intensity, higher = more binding, comparable within an allelic series)"
same,binding signal,PRRX1 [8],"11 upbm affinity estimate (log intensity, higher = more binding, comparable within an allelic series)"
same,binding signal,ALX4 [3],"12.7 upbm affinity estimate (log intensity, higher = more binding, comparable within an allelic series)"
same,binding signal,HESX1 [4],"11.6 upbm affinity estimate (log intensity, higher = more binding, comparable within an allelic series)"
same,binding signal,MSX2 [9],"12.3 upbm affinity estimate (log intensity, higher = more binding, comparable within an allelic series)"
same,binding signal,ALX1 [10],"11.5 upbm affinity estimate (log intensity, higher = more binding, comparable within an allelic series)"
same,binding signal,SHOX,"9.18 upbm affinity estimate (log intensity, higher = more binding, comparable within an allelic series)"
same,binding signal,ALX1 [11],"11.1 upbm affinity estimate (log intensity, higher = more binding, comparable within an allelic series)"
same,binding signal,HESX1 [5],"8.48 upbm affinity estimate (log intensity, higher = more binding, comparable within an allelic series)"
same,binding signal,PROP1,"10.8 upbm affinity estimate (log intensity, higher = more binding, comparable within an allelic series)"
same,binding signal,ALX3,"10.3 upbm affinity estimate (log intensity, higher = more binding, comparable within an allelic series)"
same,binding signal,HESX1 [6],"10.2 upbm affinity estimate (log intensity, higher = more binding, comparable within an allelic series)"
same,binding signal,MSX2 [12],"13 upbm affinity estimate (log intensity, higher = more binding, comparable within an allelic series)"
same,binding signal,HESX1 [7],"7.49 upbm affinity estimate (log intensity, higher = more binding, comparable within an allelic series)"
same,binding signal,ALX1 [13],"12 upbm affinity estimate (log intensity, higher = more binding, comparable within an allelic series)"
same,binding signal,PRRX1 [14],"13.2 upbm affinity estimate (log intensity, higher = more binding, comparable within an allelic series)"
ATTATAGC,binding signal,HESX1 [1],"8.55 upbm affinity estimate (log intensity, higher = more binding, comparable within an allelic series)"
same,binding signal,HESX1 [4],"8.71 upbm affinity estimate (log intensity, higher = more binding, comparable within an allelic series)"
CGCGCGAG,binding signal,HESX1 [1],"6.55 upbm affinity estimate (log intensity, higher = more binding, comparable within an allelic series)"
same,binding signal,ALX4 [2],"8.39 upbm affinity estimate (log intensity, higher = more binding, comparable within an allelic series)"
same,binding signal,ALX4 [3],"8.37 upbm affinity estimate (log intensity, higher = more binding, comparable within an allelic series)"
same,binding signal,HESX1 [4],"6.52 upbm affinity estimate (log intensity, higher = more binding, comparable within an allelic series)"
same,binding signal,HESX1 [5],"6.5 upbm affinity estimate (log intensity, higher = more binding, comparable within an allelic series)"
same,binding signal,HESX1 [6],"6.55 upbm affinity estimate (log intensity, higher = more binding, comparable within an allelic series)"
same,binding signal,HESX1 [7],"6.44 upbm affinity estimate (log intensity, higher = more binding, comparable within an allelic series)"
AGAGGCAC,binding signal,HESX1 [1],"6.29 upbm affinity estimate (log intensity, higher = more binding, comparable within an allelic series)"
same,binding signal,ALX4 [2],"8.1 upbm affinity estimate (log intensity, higher = more binding, comparable within an allelic series)"
same,binding signal,ALX4 [3],"8.02 upbm affinity estimate (log intensity, higher = more binding, comparable within an allelic series)"
same,binding signal,HESX1 [4],"6.48 upbm affinity estimate (log intensity, higher = more binding, comparable within an allelic series)"
same,binding signal,HESX1 [5],"6.44 upbm affinity estimate (log intensity, higher = more binding, comparable within an allelic series)"
same,binding signal,HESX1 [6],"6.5 upbm affinity estimate (log intensity, higher = more binding, comparable within an allelic series)"
same,binding signal,HESX1 [7],"6.64 upbm affinity estimate (log intensity, higher = more binding, comparable within an allelic series)"
CCATAATA,binding signal,HESX1 [1],"8.68 upbm affinity estimate (log intensity, higher = more binding, comparable within an allelic series)"
same,binding signal,HESX1 [4],"8.79 upbm affinity estimate (log intensity, higher = more binding, comparable within an allelic series)"
CAATAATG,binding signal,HESX1 [1],"8.97 upbm affinity estimate (log intensity, higher = more binding, comparable within an allelic series)"
same,binding signal,HESX1 [4],"9.26 upbm affinity estimate (log intensity, higher = more binding, comparable within an allelic series)"
AGAGGACC,binding signal,HESX1 [1],"6.6 upbm affinity estimate (log intensity, higher = more binding, comparable within an allelic series)"
same,binding signal,HESX1 [4],"6.46 upbm affinity estimate (log intensity, higher = more binding, comparable within an allelic series)"
same,binding signal,HESX1 [5],"6.58 upbm affinity estimate (log intensity, higher = more binding, comparable within an allelic series)"
same,binding signal,HESX1 [6],"6.41 upbm affinity estimate (log intensity, higher = more binding, comparable within an allelic series)"
same,binding signal,HESX1 [7],"6.55 upbm affinity estimate (log intensity, higher = more binding, comparable within an allelic series)"
CACGGCTG,binding signal,HESX1 [1],"6.44 upbm affinity estimate (log intensity, higher = more binding, comparable within an allelic series)"
same,binding signal,ALX4 [2],"7.95 upbm affinity estimate (log intensity, higher = more binding, comparable within an allelic series)"
same,binding signal,ALX4 [3],"7.97 upbm affinity estimate (log intensity, higher = more binding, comparable within an allelic series)"
same,binding signal,HESX1 [4],"6.33 upbm affinity estimate (log intensity, higher = more binding, comparable within an allelic series)"
same,binding signal,ALX1 [10],"6.21 upbm affinity estimate (log intensity, higher = more binding, comparable within an allelic series)"
same,binding signal,ALX1 [11],"6.3 upbm affinity estimate (log intensity, higher = more binding, comparable within an allelic series)"
same,binding signal,HESX1 [5],"6.53 upbm affinity estimate (log intensity, higher = more binding, comparable within an allelic series)"
same,binding signal,HESX1 [6],"6.39 upbm affinity estimate (log intensity, higher = more binding, comparable within an allelic series)"
same,binding signal,HESX1 [7],"6.49 upbm affinity estimate (log intensity, higher = more binding, comparable within an allelic series)"
same,binding signal,ALX1 [13],"6.11 upbm affinity estimate (log intensity, higher = more binding, comparable within an allelic series)"
AGCTGCCT,binding signal,HESX1 [1],"6.48 upbm affinity estimate (log intensity, higher = more binding, comparable within an allelic series)"
same,binding signal,HESX1 [4],"6.48 upbm affinity estimate (log intensity, higher = more binding, comparable within an allelic series)"
same,binding signal,HESX1 [5],"6.53 upbm affinity estimate (log intensity, higher = more binding, comparable within an allelic series)"
same,binding signal,HESX1 [6],"6.48 upbm affinity estimate (log intensity, higher = more binding, comparable within an allelic series)"
same,binding signal,HESX1 [7],"6.43 upbm affinity estimate (log intensity, higher = more binding, comparable within an allelic series)"
